Calls of active or inactive are those of the source. Rule as the data show it: active = inhibition of mean fluorescence above about 33%; inactive = the rest.
Test: quorum sensing inhibitors in bacterial reporter, SAR follow-up, flow cytometry, SAR analogs (AID 1014);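 also: Staphylococcus aureus RN6390 with RNAIII-GFP reporter stimulated by AIP; bacteria incubated with compound for 3 hours at 37 °C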
Settings: at 20 µM, stronger effect = higher value; inhibition of percent positive cells: flow cytometry fluorescence, measured here: percent reporter-positive cells

## CC(C)(C)c1ccc(S(=O)(=O)c2nnn3c2nc(Nc2ccccc2)c2ccccc23)cc1
  inhibition of mean fluorescence: -15.5% (inactive)
  inhibition of percent positive cells: -0.9%

## COc1ccc(NC(=O)C(c2cc3c(cc2[N+](=O)[O-])OCO3)N2CCN(C=O)CC2)cc1 (stereo not drawn)
  inhibition of mean fluorescence: -23.1% (inactive)
  inhibition of percent positive cells: 0%

## COc1ccc(Nc2nc3c(S(=O)(=O)c4ccc(C(C)(C)C)cc4)nnn3c3ccccc23)cc1
  inhibition of mean fluorescence: -16.7% (inactive)
  inhibition of percent positive cells: -0.8%

## CC1CCCN(C(C(=O)Nc2ccc3c(c2)OCCO3)c2ccccc2)C1 (stereo not drawn)
  inhibition of mean fluorescence: 91.5% (active)
  inhibition of percent positive cells: 63.1%

## O=C(NC1CCCC1)C(c1cc2c(cc1[N+](=O)[O-])OCO2)N1CCC(Cc2ccccc2)CC1 (stereo not drawn)
  inhibition of mean fluorescence: 4.9% (inactive)
  inhibition of percent positive cells: -0.6%

## O=C(NCC(c1cccnc1)N1CCN(c2ccccc2F)CC1)c1cccc(Cl)c1 (stereo not drawn)
  inhibition of mean fluorescence: 67.2% (active)
  inhibition of percent positive cells: 3.5%

## O=C(NCCN1CCN(C(=O)c2cc(F)c(F)cc2Cl)CC1)c1cc(F)c(F)cc1Cl
  inhibition of mean fluorescence: -25.7% (inactive)
  inhibition of percent positive cells: -1.2%

## Cc1ccc(C(C)C)c(OCC(=O)Nc2sc3c(c2C#N)CCCCC3)c1
  inhibition of mean fluorescence: -18.6% (inactive)
  inhibition of percent positive cells: -0.9%

## COc1ccc(N2CCN(C(CNC(=O)c3cccc(Cl)c3)c3cccnc3)CC2)cc1 (stereo not drawn)
  inhibition of mean fluorescence: -42% (inactive)
  inhibition of percent positive cells: -1.7%

## Cc1ccc(S(=O)(=O)c2nnn3c2nc(Nc2ccc(C(C)C)cc2)c2ccccc23)cc1
  inhibition of mean fluorescence: 12.6% (inactive)
  inhibition of percent positive cells: -1.7%

## COc1ccc(S(=O)(=O)c2nnn3c2nc(Nc2ccccc2)c2ccccc23)cc1
  inhibition of mean fluorescence: -22.4% (inactive)
  inhibition of percent positive cells: 0.4%

## CCc1ccc(Nc2nc3c(S(=O)(=O)c4ccccc4)nnn3c3ccccc23)cc1
  inhibition of mean fluorescence: 20.8% (inactive)
  inhibition of percent positive cells: -1.2%

## CC1CCCN(C(C(=O)Nc2ccc3c(c2)OCO3)c2ccccc2)C1 (stereo not drawn)
  inhibition of mean fluorescence: 81.5% (active)
  inhibition of percent positive cells: 81.9%

## CCOC(=O)c1c(C)oc2cc(Br)c(O)c(Br)c12
  inhibition of mean fluorescence: 55.9% (active)
  inhibition of percent positive cells: 0.7%

## O=C(c1ccco1)c1coc2ccc(O)cc12
  inhibition of mean fluorescence: -10.7% (inactive)
  inhibition of percent positive cells: 0.2%

## CC(C)(C)c1ccc(S(=O)(=O)c2n[nH]n3c2nc(=O)c2ccccc23)cc1
  inhibition of mean fluorescence: 13.3% (inactive)
  inhibition of percent positive cells: -1.8%

## CC(=O)c1cc2c(cc1NC(=O)CN1CCN(C(c3ccccc3)c3ccccc3)CC1)OCO2
  inhibition of mean fluorescence: 38.7% (active)
  inhibition of percent positive cells: 0.4%

## CC1CN(CCC(=O)Nc2ccc3c(c2)OCO3)CC(C)O1 (stereo not drawn)
  inhibition of mean fluorescence: 14% (inactive)
  inhibition of percent positive cells: -1.3%

## COc1cccc(-n2cc(C(=O)N=C3NC(=O)CS3)c3ccccc3c2=O)c1
  inhibition of mean fluorescence: -5.7% (inactive)
  inhibition of percent positive cells: 0%

## CN(C)c1ccc(Nc2c(C(=O)O)cc([N+](=O)[O-])cc2[N+](=O)[O-])cc1
  inhibition of mean fluorescence: 10.4% (inactive)
  inhibition of percent positive cells: 5.2%

## O=C(Nc1ccc2c(c1)OCCO2)C(c1ccccc1)N1CCOCC1 (stereo not drawn)
  inhibition of mean fluorescence: 9.5% (inactive)
  inhibition of percent positive cells: 2.3%

## O=C(O)c1cc([N+](=O)[O-])cc([N+](=O)[O-])c1Nc1ccc(Cl)cc1
  inhibition of mean fluorescence: -16.3% (inactive)
  inhibition of percent positive cells: 0.2%

## Cc1ccc(S(=O)(=O)c2nnn3c2nc(Nc2ccc(Oc4ccccc4)cc2)c2ccccc23)cc1
  inhibition of mean fluorescence: -5% (inactive)
  inhibition of percent positive cells: 0%

## COc1ccc(Nc2nc3c(S(=O)(=O)c4ccc(F)cc4)nnn3c3ccccc23)cc1
  inhibition of mean fluorescence: -28.2% (inactive)
  inhibition of percent positive cells: -1.1%

## COc1ccc(Nc2nc3c(S(=O)(=O)c4ccc(C(C)C)cc4)nnn3c3ccccc23)cc1
  inhibition of mean fluorescence: -10.2% (inactive)
  inhibition of percent positive cells: 0.3%

## Cc1[nH]nc(Nc2ccccc2C(=O)O)c1[N+](=O)[O-]
  inhibition of mean fluorescence: 0.1% (inactive)
  inhibition of percent positive cells: 0.2%

## CC(=O)c1cc2c(O)c(O)ccc2o1
  inhibition of mean fluorescence: 17.9% (inactive)
  inhibition of percent positive cells: -0.1%

## O=C(CN1C(=O)c2ccccc2C1=O)N=C1NC(=O)CS1
  inhibition of mean fluorescence: 3.2% (inactive)
  inhibition of percent positive cells: -1.2%

## COc1ccc(NC(=O)C(c2cc3c(cc2[N+](=O)[O-])OCO3)N2CCCC(C)C2)cc1 (stereo not drawn)
  inhibition of mean fluorescence: 29.6% (inactive)
  inhibition of percent positive cells: -0.9%

## O=C(Nc1ccc2c(c1)OCO2)C(c1ccccc1)N1CCC2(CC1)OCCO2 (stereo not drawn)
  inhibition of mean fluorescence: -2.7% (inactive)
  inhibition of percent positive cells: -0.2%

## CCc1c(C(=O)c2ccccc2)oc2c(C)c3oc(=O)cc(C)c3cc12
  inhibition of mean fluorescence: -0.6% (inactive)
  inhibition of percent positive cells: -1.3%

## Cc1ccc(Nc2ncccc2C(=O)O)cc1
  inhibition of mean fluorescence: -7.8% (inactive)
  inhibition of percent positive cells: -1.3%

## CC1CCCN(C(C(=O)NC2CCCC2)c2cc3c(cc2[N+](=O)[O-])OCO3)C1 (stereo not drawn)
  inhibition of mean fluorescence: 14.5% (inactive)
  inhibition of percent positive cells: -1.7%

## CC1CCN(C(C(=O)NC2CCCCC2)c2cc3c(cc2[N+](=O)[O-])OCO3)CC1 (stereo not drawn)
  inhibition of mean fluorescence: 6% (inactive)
  inhibition of percent positive cells: 0.7%

## COc1cccc(Nc2c(F)c(F)c(F)c(F)c2C(=O)O)c1
  inhibition of mean fluorescence: -12.9% (inactive)
  inhibition of percent positive cells: -0.2%

## CCc1ccc(Nc2nc3c(S(=O)(=O)c4ccc(Br)cc4)nnn3c3ccccc23)cc1
  inhibition of mean fluorescence: -16.7% (inactive)
  inhibition of percent positive cells: 0%

## O=C1CS/C(=N\C(=O)N2c3ccccc3Sc3ccccc32)N1
  inhibition of mean fluorescence: 91.4% (active)
  inhibition of percent positive cells: 52.4%

## Cc1ccccc1C(=O)N1CCC(C(=O)Nc2ccc3c(c2)OCO3)CC1
  inhibition of mean fluorescence: -8.8% (inactive)
  inhibition of percent positive cells: -0.4%

## O=C(NCC(c1cccnc1)N1CCN(c2ccccc2F)CC1)c1ccccc1F (stereo not drawn)
  inhibition of mean fluorescence: -1.3% (inactive)
  inhibition of percent positive cells: -0.4%
